The record followed here is PubChem BioAssay AID720514 (Broad Institute, 2013).

Screen size: about 2,100 compounds; about 300 (14%) were called active. Roughly 2% stayed inconclusive and do not appear here.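 The calls were made as follows: active = every replicate test run called active, with the signal falling and half-maximal concentration within twice the top valid dose; inconclusive = the replicate test runs disagree in their calls; inactive = every test run inactive, including effects in the opposite direction.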 The list is a sample of the results. Results with a measured potency or affinity are listed apart.

A short description of the assay: inhibitors of PGC1a acetylation in cells, dose response, cell-based, cherry-picked samples (AID 720514).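 Also: actives lower the acetylation signal so they count as inhibitors of PGC1a acetylation.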 The note with it: U2OS PGC1a acetylation, AlphaLISA, overnight; series mostly up to 19.5 µM.
Turning to `COc1ccc(Nc2nnc(-c3ccc(C(=O)NCCO)cc3)c3ccccc23)cc1`, the compound was called inactive.

For `Cn1ncc(Cl)c1C(=O)Nc1sc2c(c1C(N)=O)CCC2`, the call was inactive.

As for `N#Cc1cccc(C(c2nnnn2C2CCCC2)N2CCCCCC2)c1` (configuration not stated), the result was inactive.

Take `Cc1c(C(=O)N2CCN(c3ccccn3)CC2)sc2ncnc(N3CCN(c4ccccc4)CC3)c12`: the outcome was inactive.

Consider `COc1cc(NC(=O)c2cccs2)c(OC)cc1NC(=O)CCC(=O)Nc1ccc2ncccc2c1`, for which the result was inactive.

With `Cc1ccc(CC(=O)N2CCN(c3ccc([N+](=O)[O-])cc3)CC2)cc1`, the compound was called inactive.

Consider `O=C(Nc1ccc(F)cc1F)N1CCCN(c2ccc([N+](=O)[O-])cn2)CC1`, for which the compound was classed as inactive.

With `CS(=O)(=O)N(CC(=O)N1CCN(c2ccccc2)CC1)c1cccc(Br)c1`, the compound was classed as inactive.

Consider `Cc1ccc(OCC(=O)NCCCNC(=O)c2cccnc2)cc1C`, for which the call was inactive.

Turning to `O=C(COc1ccc(Cl)cc1)NCCCNC(=O)c1cccnc1`, the outcome was inactive.

For `Cc1cc2oc(=O)cc(CN3CCC(C)CC3)c2cc1C`, the compound was called inactive.

With `O=C(CN1CCC(n2nnc3ccccc32)CC1)NCc1cccs1`, the result was inactive.

For the compound `C=CCNC(=O)c1ccc(CN2CCC(Cc3ccccc3)CC2)cc1`, the compound was called inactive.

With `Cc1cc(C(=O)NNS(=O)(=O)c2ccc(F)cc2)nn1C(C)(C)C`, the result was inactive.

Turning to `COc1cc(CN2[C@@H]3CNC[C@H]2C3c2ccc(-c3ccccc3)cc2)cc(OC)c1` (some centres not stated), the compound was classed as inactive.

With `CCOc1ccc(NC2c3ccccc3C(=O)N2Cc2ccc3c(c2)OCO3)cc1` (configuration not stated), the result was inactive.

`COc1ccc(CCCNC(=O)C2(C)Cc3c(-c4ccc5c(c4)OCO5)ccnc3O2)cc1` (configuration not stated): the compound was called inactive.

As to `O=C(c1ccccc1Nc1ccc(SC(F)F)cc1)N1CCCCCC1`, the compound was called inactive.

With `Cc1cccc(Nc2nnc(-c3ccc(C(=O)N4C[C@H]5C[C@H](C4)c4cccc(=O)n4C5)cc3)c3ccccc23)c1`, the compound was classed as inactive.

In the case of `COC(=O)[C@H](Cc1ccccc1)N(C)S(=O)(=O)c1cccc(S(=O)(=O)N(C)[C@@H](Cc2ccccc2)C(=O)OC)c1`, the call was inactive.

In the case of `Cc1csc(NC(=O)NC2(C(F)(F)F)Oc3ccccc3O2)n1`, the call was inactive.

For `O=C(Nc1cccc(C(F)(F)F)c1)c1sc(Cl)nc1C(F)(F)F`, the outcome was inactive.

`Cc1cccc(C)c1OC1(c2ccccc2)OC(=O)c2ccccc21` (configuration not stated): the compound was classed as inactive.

Regarding `O=C(CCn1nnc2ccccc21)Nc1nnc(Cc2ccccc2)s1`, the outcome was inactive.

As to `O=S(=O)(NC12CC3CC(CC(C3)C1)C2)c1ccc(F)cc1`, the outcome was inactive.

For `O=C(CSc1nnc(Cn2cnc3ccccc32)o1)c1ccccc1`, the call was inactive.

As to `CCOc1ccc(-c2nnn(CC#N)n2)cc1OC`, the result was inactive.

As to `Cc1cc(C)c2oc(C(=O)N(Cc3ccccc3)c3ccccn3)cc(=O)c2c1`, the compound was classed as inactive.

With `Cc1ccc(NC(=O)CN(C)S(=O)(=O)c2cccs2)c(Br)c1`, the result was inactive.

For the compound `N#C/C(=C(/O)c1ccco1)c1nc2ccccc2[nH]1`, the outcome was inactive.

In the case of `COc1ccc(-c2c(-c3cc(OC)cc(OC)c3)n(C)c3ccc(-c4cnc(N)nc4)cc23)cc1`, the compound was classed as inactive.

Turning to `Cc1cc(S(=O)(=O)c2ccc([N+](=O)[O-])cn2)ccc1Br`, the compound was called inactive.

As to `O=C(NCCC1CCCCN1S(=O)(=O)c1cccs1)C(=O)Nc1ccc(F)cc1F` (configuration not stated), the compound was called inactive.

On to `O=C(Cc1ccccn1)NCC[C@H]1CC[C@H](NC(=O)Nc2ccc(C(F)(F)F)cc2)[C@H](CO)O1`, for which the compound was classed as inactive.

In the case of `O=C(Cc1ccccn1)NCC[C@@H]1CC[C@H](NC(=O)Nc2ccc(C(F)(F)F)cc2)[C@H](CO)O1`, the compound was called inactive.

Regarding `CCOC(=O)C(Cc1ccc(NC(=O)/C(=C\c2ccccc2)NC(=O)c2ccccc2)cc1)N1C(=O)c2ccccc2C1=O` (configuration not stated), the result was inactive.

Turning to `O=C(NCc1cccs1)C1Cc2c(-c3ccc(Cl)cc3)ccnc2O1` (configuration not stated), the compound was classed as inactive.

`C[n+]1c2n(c3ccccc31)N=C(c1cc(C(C)(C)C)c(O)c(C(C)(C)C)c1)CS2`: the compound was called inactive.

Regarding `COc1ccc([N+](=O)[O-])cc1NCc1ccccc1`, the compound was called inactive.

Take `Cc1cc(C)c2c(-n3cccc3)c(C(=O)NNS(=O)(=O)c3ccc(F)cc3)sc2n1`: the outcome was inactive.

Turning to `CCOC(=O)C1=CC[C@@H](c2ccccc2)N(S(=O)(=O)c2ccc(C)cc2)[C@H]1c1ccc(CC)cc1`, the outcome was inactive.

Take `CCN(CC)c1ccc(NC(=O)c2cc(OC)cc(OC)c2)c(C)c1`: the compound was classed as inactive.

For the compound `CCOC(=O)c1ccc(NC(=O)N2CCc3ccccc3C2)cc1`, the result was inactive.

In the case of `CC1(Cc2ccc(Cl)cc2)C(=O)Nc2c(Cl)ccc(Cl)c21` (configuration not stated), the outcome was inactive.

In the case of `Cc1ccc(OCC(=O)N2CC(C)OC(C)C2)c([N+](=O)[O-])n1` (configuration not stated), the call was inactive.

`CCOC(=O)C(C)n1cnc2c(nnn2-c2ccc(C)cc2)c1=O` (configuration not stated): the call was inactive.

Turning to `COc1ccc2nc3c(cc2c1)c(NC(=O)c1cccs1)nn3CC(C)C`, the compound was called inactive.

Turning to `O=C(NCc1ccccc1)C(c1ccccc1)N(C(=O)c1csnn1)c1ccc(F)cc1` (configuration not stated), the outcome was inactive.

Turning to `O=C(Nc1ccc(Nc2ccncc2)cc1)c1ccc([N+](=O)[O-])cc1`, the result was inactive.

Turning to `CCC(=O)Nc1ccc2c(c1)OC[C@@H](C)N(C(=O)c1cnccn1)C[C@H](C)[C@H](OC)CN(C)C2=O`, the compound was called inactive.

Turning to `CO[C@@H]1CN(C)C(=O)c2cc(NC(=O)c3ccc(Oc4ccccc4)cc3)ccc2OC[C@@H](C)NC[C@@H]1C`, the compound was classed as inactive.

Take `CCC(=O)N1C[C@H](C)[C@@H](OC)CN(C)C(=O)c2ccc(NC(=O)Nc3ccccc3)cc2OC[C@@H]1C`: the compound was classed as inactive.

As for `CCOC(=O)C1(N(CC)CC)Sc2cc(C)ccc2NC1=O` (configuration not stated), the call was inactive.

Regarding `CC(=O)Nc1sc2c(c1-c1nc3ccccc3s1)CN(C(C)C)CC2`, the compound was called inactive.

`C[C@@H]1CN([C@H](C)CO)C(=O)CCCn2nncc2CO[C@H]1CN(C)C(=O)C1CC1`: the outcome was inactive.

For `O=C(Cc1ccccc1)Nc1ccc(NC(=O)c2ccco2)nc1`, the outcome was inactive.

Turning to `CC(=O)C1=CCC(c2cccc3ccccc23)N(S(=O)(=O)c2ccc(C)cc2)C1` (configuration not stated), the call was inactive.

As for `CCOC(=O)N1CCN(C(=O)C(NS(=O)(=O)c2cccc3nsnc23)c2ccccc2)CC1` (configuration not stated), the compound was called inactive.

Take `O=C(COC(=O)c1ccco1)NCc1ccc2c(c1)OCO2`: the result was inactive.

Take `Cc1cccc(CS(=O)(=O)c2ncc(Cl)c(C(=O)Nc3ccc(F)cc3)n2)c1`: the call was inactive.

Consider `COc1ccc(C2CC(=O)N(C)c3ccccc3S2)cc1` (configuration not stated), for which the outcome was inactive.

Turning to `CC1(C)CCCN(C(=O)N2c3ccccc3Sc3ccccc32)C1`, the result was inactive.
